# Pf Dd2 growth: P. falciparum Dd2 growth inhibition; SYBR Green, 72 h; stronger effect = lower value; activity change, % at 10 µM; 94,000 tested, 2.3% active; in the data active = activity change below about -80%
# C diff growth: C. difficile growth inhibition | 86,000 tested, 0.25% active | AID 1259249 | growth activity, negative = inhibition, % at 16 µg/mL (by protocol) | Clostridium difficile clinical isolate growth, OD600, 24 h; stronger effect = lower value;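 active = mean growth activity at or below -80% and every replicate also at or below -80%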;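 also: 0% = DMSO wells and -100% = levofloxacin 16 µg/mL wells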
# * = called active by the depositor; u = inconclusive; x = no result given. Shown are actives, neighbours in structure and some others; about 2.3% of the full set was active somewhere.
SMILES,Pf Dd2 growth,C diff growth
C/C=C/c1ccc2c(c1)O[C@@H](CN(C)C(=O)C1CCC1)[C@H](C)CN([C@@H](C)CO)S2(=O)=O,-11,x
C[C@@H]1CN([C@@H](C)CO)C(=O)c2cccc(NS(=O)(=O)c3cn(C)cn3)c2O[C@H]1CN(C)Cc1ccc(C(=O)Nc2ccccc2N)cc1,-15,3
C[C@@H]1CN([C@H](C)CO)C(=O)c2cc(NC(=O)c3ccncc3)ccc2O[C@@H](C)CCCCO[C@@H]1CN(C)C(=O)c1ccccc1,8,-3
COc1cccc(-c2ccc3c(c2)[C@H]2[C@H](CCN2S(=O)(=O)c2ccc(F)cc2)[C@@H](CO)N3C)c1,-4,3
COc1ccc(NC(=O)N2CCCCN3[C@H](CO)[C@@H](c4ccc(C#Cc5ccccc5)cc4)[C@H]3C2)cc1,-8,2
CCS(=O)(=O)N1CC2(CN(C(=O)CN3CCOCC3)[C@H](CO)c3c2c2ccc(OC)cc2n3C)C1,10,-3
COc1ccc(S(=O)(=O)N(C)C[C@H]2OCCCC[C@@H](C)Oc3ccc(NC(=O)CCC(F)(F)F)cc3C(=O)N([C@H](C)CO)C[C@@H]2C)cc1,-24,-5
O=C(Nc1ccc2c(c1)OCO2)N[C@H]1CC[C@@H](CCNC(=O)C2CCOCC2)O[C@H]1CO,x,1
C/C=C/c1ccc([C@@H]2[C@H](CO)N(C(=O)CC)C23CN(S(=O)(=O)CC)C3)cc1,14,-6
COc1ccc(S(=O)(=O)Nc2ccc3c(c2)CC(=O)N([C@H](C)CO)C[C@H](C)[C@@H](CN(C)Cc2ccc(C(=O)Nc4ccccc4N)cc2)O3)cc1,-85*,-5
C[C@H](CO)N1C[C@H](C)[C@H](CN(C)C(=O)c2ccccc2F)Oc2ncc(-c3ccc(F)cc3)cc2C1=O,-15,0
C[C@H]1CN([C@@H](C)CO)C(=O)c2c(c3ccccc3n2C)-c2ccccc2CO[C@H]1CN(C)Cc1ccc(C(F)(F)F)cc1,u,17
CC(C)OC(=O)N(C)C[C@H]1OCc2ccccc2-c2c(n(C)c3ccccc23)C(=O)N([C@H](C)CO)C[C@H]1C,-83*,x
C[C@@H]1CCCCO[C@H](CN(C)S(=O)(=O)c2ccc(F)cc2)[C@@H](C)CN([C@@H](C)CO)C(=O)c2cc(NC(=O)Cc3ccccc3)ccc2O1,-76,x
C[C@@H]1CCCCO[C@H](CN(C)S(=O)(=O)c2ccc(Cl)cc2)[C@H](C)CN([C@H](C)CO)C(=O)c2cc(NC(=O)c3ccncc3)ccc2O1,-60,3
CCNC(=O)[C@@H]1[C@@H](CO)[C@@H]2Cn3c(ccc(-c4ccc(F)cc4)c3=O)[C@H]1N2C(=O)C1CC1,-3,-3
C[C@@H]1CN([C@@H](C)CO)S(=O)(=O)c2ccc(C#Cc3ccc(F)cc3)cc2O[C@H]1CN(C)S(=O)(=O)c1ccc(F)cc1,-68,3
COc1ccccc1S(=O)(=O)N[C@H]1CC[C@@H](CCn2cc(C3CCCC3)nn2)O[C@@H]1CO,-93*,14
C[C@@H]1CCCCO[C@@H](CN(C)C(=O)Nc2ccc(F)cc2)[C@@H](C)CN([C@H](C)CO)C(=O)c2cc(NS(C)(=O)=O)ccc2O1,24,-2
C[C@@H]1CN([C@H](C)CO)C(=O)c2cccc(NC(=O)Nc3ccccc3)c2O[C@@H]1CN(C)Cc1ccc(Cl)c(Cl)c1,-86*,6
C[C@H]1CCCCO[C@@H](CN(C)S(=O)(=O)c2ccc(Cl)cc2)[C@@H](C)CN([C@@H](C)CO)C(=O)c2cc(NS(=O)(=O)c3ccccc3)ccc2O1,-83*,2
C[C@@H]1CCCCO[C@@H](CN(C)Cc2ccc(C(F)(F)F)cc2)[C@@H](C)CN([C@H](C)CO)C(=O)c2cc(NC(=O)Nc3ccc(C(F)(F)F)cc3)ccc2O1,62,4
O=C(Nc1ccc(Cl)c(Cl)c1)N[C@@H]1CC[C@@H](CCn2cc(C3CCCCC3)nn2)O[C@@H]1CO,-87*,x
C[C@H]1CCCCO[C@H](CN(C)C(=O)Nc2ccc(C(F)(F)F)cc2)[C@@H](C)CN([C@@H](C)CO)C(=O)c2cc(NC(=O)Nc3ccc4c(c3)OCO4)ccc2O1,-85*,-4
COc1ccc(S(=O)(=O)Nc2ccc3c(c2)C(=O)N([C@@H](C)CO)C[C@@H](C)[C@@H](CN(C)Cc2ccc(Cl)c(Cl)c2)OCCCC[C@@H](C)O3)cc1,-68,52
COc1ccc(NC(=O)Nc2ccc3c(c2)C(=O)N([C@H](C)CO)C[C@@H](C)[C@@H](CN(C)C(=O)Nc2ccc(C(F)(F)F)cc2)O3)cc1,-50,x
C[C@H](O)C#Cc1ccc2c(c1)O[C@H](CN(C)C(=O)CN(C)C)[C@H](C)CN([C@H](C)CO)S2(=O)=O,34,-4
COc1ccccc1NC(=O)N1CCCCN2[C@@H](CO)[C@H](c3ccc(C#CC4CC4)cc3)[C@@H]2C1,-79,29
COc1ccc(C#Cc2ccc3c(c2)O[C@@H](CN(C)C(=O)Nc2cccc(OC)c2)[C@H](C)CN([C@@H](C)CO)S3(=O)=O)cc1,-88*,x
CCOC(=O)OC[C@@H]1[C@@H]2NC(=O)N(C)[C@@]1(COCc1ccc(OC)cc1)Oc1ccccc12,x,-5

# Assay outcomes as filed in PubChem.
